Assay outcomes deposited in PubChem BioAssay by Center for Chemical Genomics, University of Michigan.
The full list was thinned out, with hits kept by preference.
Dicer processing: inhibitors of human Dicer processing of pre-microRNA. z-score at 25 µM. cat-ELCCA pre-miR-21 Dicer processing, chemiluminescence; active compounds read high. AID 1347074. hit rate 6% among 47,000. Q9UPY3; in the data active means z-score above about 3, passing the limit was not always enough;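 further: plate controls were vehicle for no effect and no enzyme for full effect; higher signal means more uncleaved substrate so more Dicer inhibition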
Target sequence (Q9UPY3 whole entry, looked up): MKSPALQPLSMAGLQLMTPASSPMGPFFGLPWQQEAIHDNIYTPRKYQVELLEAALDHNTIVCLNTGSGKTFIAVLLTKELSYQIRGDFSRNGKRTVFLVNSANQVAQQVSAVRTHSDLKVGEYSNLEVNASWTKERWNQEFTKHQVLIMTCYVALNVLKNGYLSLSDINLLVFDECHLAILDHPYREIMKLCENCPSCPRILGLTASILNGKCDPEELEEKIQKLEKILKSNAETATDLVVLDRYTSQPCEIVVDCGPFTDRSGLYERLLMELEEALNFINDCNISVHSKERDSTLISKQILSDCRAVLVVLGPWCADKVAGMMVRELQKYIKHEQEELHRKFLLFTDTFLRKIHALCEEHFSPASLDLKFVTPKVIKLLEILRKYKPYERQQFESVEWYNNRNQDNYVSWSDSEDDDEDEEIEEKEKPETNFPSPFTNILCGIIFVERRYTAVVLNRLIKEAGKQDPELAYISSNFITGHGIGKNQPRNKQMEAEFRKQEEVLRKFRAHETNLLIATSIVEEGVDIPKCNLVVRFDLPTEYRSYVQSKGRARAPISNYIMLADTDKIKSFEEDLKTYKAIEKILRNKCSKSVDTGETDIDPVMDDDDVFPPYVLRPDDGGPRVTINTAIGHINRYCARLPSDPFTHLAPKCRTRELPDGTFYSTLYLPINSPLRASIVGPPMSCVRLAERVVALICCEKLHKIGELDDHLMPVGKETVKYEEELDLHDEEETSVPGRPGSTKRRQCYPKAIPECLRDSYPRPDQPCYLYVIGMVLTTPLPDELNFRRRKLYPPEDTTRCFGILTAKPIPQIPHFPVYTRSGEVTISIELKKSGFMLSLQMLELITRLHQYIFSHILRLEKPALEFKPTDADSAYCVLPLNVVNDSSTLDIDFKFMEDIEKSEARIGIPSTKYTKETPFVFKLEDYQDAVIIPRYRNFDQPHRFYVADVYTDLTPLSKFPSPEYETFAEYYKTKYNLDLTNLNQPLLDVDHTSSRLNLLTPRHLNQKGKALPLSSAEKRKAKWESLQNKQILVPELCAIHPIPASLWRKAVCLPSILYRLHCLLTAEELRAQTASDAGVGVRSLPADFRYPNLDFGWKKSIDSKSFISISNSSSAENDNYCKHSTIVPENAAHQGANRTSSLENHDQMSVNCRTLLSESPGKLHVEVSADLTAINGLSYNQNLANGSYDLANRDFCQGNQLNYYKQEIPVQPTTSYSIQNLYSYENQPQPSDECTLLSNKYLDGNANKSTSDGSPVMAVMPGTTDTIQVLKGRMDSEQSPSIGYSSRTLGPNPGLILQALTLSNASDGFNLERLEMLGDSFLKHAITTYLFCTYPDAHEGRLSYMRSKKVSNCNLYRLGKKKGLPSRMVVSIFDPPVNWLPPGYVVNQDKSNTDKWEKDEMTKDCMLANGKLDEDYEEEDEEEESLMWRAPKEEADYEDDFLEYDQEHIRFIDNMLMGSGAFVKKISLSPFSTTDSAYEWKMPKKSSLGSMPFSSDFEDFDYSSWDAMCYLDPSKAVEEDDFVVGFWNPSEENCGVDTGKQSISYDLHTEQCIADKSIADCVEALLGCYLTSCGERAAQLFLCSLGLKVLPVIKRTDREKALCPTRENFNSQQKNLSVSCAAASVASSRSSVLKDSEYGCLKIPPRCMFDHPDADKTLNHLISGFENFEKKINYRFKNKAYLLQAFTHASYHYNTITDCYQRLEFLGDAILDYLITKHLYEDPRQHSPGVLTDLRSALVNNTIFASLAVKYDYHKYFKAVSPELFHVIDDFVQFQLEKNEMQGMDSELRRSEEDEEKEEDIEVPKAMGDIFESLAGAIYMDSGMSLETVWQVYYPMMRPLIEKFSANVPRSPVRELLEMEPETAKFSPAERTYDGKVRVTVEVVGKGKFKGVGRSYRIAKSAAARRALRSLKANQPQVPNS
Active calls of the source: *.

SMILES	Dicer processing
O=[N+]([O-])c1ccc(NS(=O)(=O)c2ccc(-c3ccc(S(=O)(=O)Nc4ccc([N+](=O)[O-])cc4)s3)s2)cc1	5.26*
COc1cc(C2C(C#N)=C(N)Oc3cc(O)ccc32)ccc1OCc1ccccc1 (stereo not drawn)	1.75
CC1(C)CC(=O)C(C(C2=C(O)CC(C)(C)CC2=O)c2cccc(O)c2O)C(=O)C1 (stereo not drawn)	4.26*
CCOC(=O)CSc1nc(-c2ccccc2)cn1-c1ccc(OC)cc1OC	-0.6
Cc1nn(-c2ccccc2)c2[nH]c3ccccc3c(=O)c12	1.32
CC(C)(C)NC(=O)c1cc2ccccc2o1	4.18*
Clc1ccc(-c2cn3c(n2)COc2ccccc2-3)cc1	-0.92
Cc1nn2c(C(F)(F)F)cc(-c3ccc(Cl)cc3)nc2c1Cl	-1.34
COc1ccccc1-c1nc2ccccc2c(=O)o1	-1.75
CCOC(=O)CCC(=O)c1c(C)oc2ccc(OC)cc12	3.11*
Nc1ncnc(Nc2ccc(Oc3ccc(Cl)cc3)cc2)n1	-0.35
COc1ccc(/C=C/c2nn3c(COc4ccccc4)nnc3s2)cc1	-1.47
C=CCNC(=O)c1cc2ccccc2o1	1.63
CCCSc1nnc2c(n1)OC(c1ccc([N+](=O)[O-])o1)Nc1ccccc1-2 (stereo not drawn)	0.13
Cn1nc(C(F)(F)F)c2cc(-c3nc(-c4cc(C(F)(F)F)cc(C(F)(F)F)c4)no3)sc21	-0.45
N/C(=N\C(=S)Nc1cc(Cl)ccc1Cl)c1ccccc1	0.67
CCN(CC)c1cc(Cl)cc(Cl)c1	-0.94
O=C(OCCn1ncc2ccccc2c1=O)c1ccc2c(c1)CCO2	0.86
Cn1c(=O)n(CC(=O)O)c(=O)c2c1nc1n2CCN1c1ccc(Cl)cc1	3.35*
CCOC(=O)CSc1nnc2c(n1)[nH]c1ccccc12	-0.83
O=C(Nc1cc(Cl)cc(Cl)c1)OC1CN(C(c2ccccc2)c2ccccc2)C1	0.41
COc1ccc(S(=O)(=O)N2CCC(C(=O)O)CC2)cc1	1.27
CCCCSCc1nc2c(c(=O)[nH]1)C1(CCCC1)Cc1ccccc1-2	0.7
Cc1c(Cl)cc(F)cc1S(=O)(=O)N1CC=C(c2ccccc2)CC1	0.88
O=C(O)CN1C(=O)c2cccc3cccc(c23)C1=O	3.69*
SMILES	Dicer processing
Cc1ccc(Oc2c(C(F)(F)F)oc3c(CN4CCOCC4)c(O)ccc3c2=O)cc1	-0.41
CCOC(=O)c1ccc([N+](=O)[O-])c(C)c1	-2.52
Cc1ccc2nc(-c3ccc(F)cc3)cn2c1	-2.29
COC(=O)COc1ccc2c(=O)c(Oc3cc(C)cc(C)c3)c(C(F)(F)F)oc2c1	-0.48
CCOCCOC(=O)C1=C(C)NC2=C(C(=O)CC(c3ccccc3)C2)C1c1ccc(F)cc1 (stereo not drawn)	1.63
CC1C/C(=N\Nc2cc(Cl)cc(Cl)c2)c2cc(Cl)ccc2S1 (stereo not drawn)	1.37
CCOC(=O)C1=C(C)NC(C)=C(C(=O)OC)C1c1cccc([N+](=O)[O-])c1 (stereo not drawn)	0.15
CC(=O)Nc1ccc(C(C)(C)C)cc1N	1.15
O=C(NC(=S)N1CCc2ccccc21)c1cncc(C#Cc2ccccc2)c1	3.76*
COC(=O)CCC(C)[C@H]1CCC2C3C(C[C@H](O)[C@@]21C)[C@@]1(C)CC[C@@H](O)CC1C[C@H]3O (stereo partly drawn)	1.14
CCOC(=O)Cc1csc(NC(=O)Nc2ccc(C(C)(C)C)cc2)n1	-0.95
CCOc1ccc(-c2nc(-c3ccc(-c4cccc(OC)c4)nc3OC)no2)cc1	0.66
C(=N\Nc1nc2ccccc2s1)/c1cccs1	-0.23
CC1(C)CC(=O)c2cc(OCc3ccc([N+](=O)[O-])cc3)c(OCc3ccc([N+](=O)[O-])cc3)cc2O1	-0.07
Cc1nn(-c2ccccc2)c2nc(OCC(=O)c3ccccc3)c(C#N)c(-c3ccc([N+](=O)[O-])cc3)c12	-1.87
O=c1c(-c2ccccc2)c(O)c2cccc3c4c(n1c23)CCCC4	1.24
Clc1ccc2c(c1)NC(c1ccc3c(c1)OCO3)O2 (stereo not drawn)	-0.86
CC1CN(c2nc3ccccc3nc2SCC(=O)NC2CCCC2)CC(C)O1 (stereo not drawn)	1.74
O=C1C2C(c3ccc(Cl)cc3)OC3(C(=O)c4ccccc4C3=O)C2C(=O)N1c1ccc(F)cc1F (stereo not drawn)	6.12*
C=CCOC(=O)C1=C(C)NC2=C(C(=O)CC(C)(C)C2)C1c1cccc(OC)c1OC (stereo not drawn)	-0.59
CSCCC(NC(=O)c1ccc(C(F)(F)F)cc1)c1n[nH]c(=S)n1C (stereo not drawn)	7.9
O=C(C1Sc2nnc(-c3ccccc3)n2NC1c1ccccc1)N1CCCC1 (stereo not drawn)	-0.08
CSc1nc(-c2ccco2)nn1C(=O)c1ccc(C)cc1	3.21*
COc1ccc(OC)c(NC(=O)/C=C/c2ccc(N3CCC(c4ccccc4OC)CC3)c([N+](=O)[O-])c2)c1	1.04
CCc1c(C)nc2ccc(Br)cc2c1SCCC(=O)O	3.16*
SMILES	Dicer processing
N/C(=N\O)C1CSc2ccccc2C1=O (stereo not drawn)	2.06
O=C1c2cccc3cccc(c23)C(=O)N1CC(=O)N1CCc2ccccc21	3.77*
c1ccc2c(c1)CCCc1cc(NCCN3CCOCC3)nnc1-2	0.37
O=c1[nH]nc(SCc2nc3ccccc3s2)n1Cc1ccco1	-2.22
CC1=C(C(=O)OCC2CCCO2)C(c2ccc(OCc3ccccc3)cc2)C2=C(CCCC2=O)N1 (stereo not drawn)	0.06
O=c1cc(-n2ccc(C(F)(F)F)n2)oc2ccccc12	0.71
O=C(CSC1=NCCS1)NC1Cc2ccccc2C1	0.6
CCCc1c(N)ccc2c(=O)cc(C(=O)OCC)oc12	-1.17
CC(C)CC(C(=O)O)N1C(=O)C2CC=C(Cl)CC2C1=O (stereo not drawn)	-0.93
Cc1ccccc1-c1nc2cc(N)ccc2o1	5.71
CC(C(=O)NNC(=O)NC(C)(C)C)n1nnc(-c2cc(C(F)(F)F)cc(C(F)(F)F)c2)n1 (stereo not drawn)	1.43
CSC(=NCc1ccccn1)NC#N	0.07
COC(=O)C1=NNC2C(=O)N(c3cccc(C)c3)C(=O)C12 (stereo not drawn)	1.29
COC(=O)CSc1ncccc1C(=O)OC	-1.75
CO[C@H]1C[C@H](O[C@H]2[C@H](C)[C@@H](O[C@@H]3O[C@H](C)C[C@H](N(C)C)[C@H]3OC(C)=O)[C@@H](C)C[C@@]3(CO3)C(=O)[C@H](C)[C@@H](OC(C)=O)[C@@H](C)[C@@H](C)OC(=O)[C@@H]2C)O[C@@H](C)[C@@H]1OC(C)=O	-0.13
N#CCCS(=O)(=O)c1ccccc1F	0.61
Cn1nccc1NC(=O)Nc1cc(Cl)cc(Cl)c1	-0.4
CC(c1ccccc1)C1CC(=O)N(Cc2ccco2)C1=O (stereo not drawn)	1.92
N/C(=N\NS(=O)(=O)c1ccccc1C(F)(F)F)c1ccccn1	0.57
Clc1cc(NCc2ccc3c(c2)OCO3)ccc1N1CCOCC1	6.92*
CC(NC1CCCCC1)c1ccccc1 (stereo not drawn)	1.33
CCCN1C(=O)C(O)(CC(=O)c2cccc(-n3cccc3)c2)c2ccccc21 (stereo not drawn)	-0.42
Cc1ccc(-c2nnc3c4cnn(-c5cccc(C)c5)c4ncn23)cc1	0.2
N#CC1(CN2C(=O)C3(OCCO3)c3ccccc32)CC=CCC1 (stereo not drawn)	1.24
Cc1noc(N2C(=O)C3C4C=CC(C4)C3C2=O)c1C (stereo not drawn)	-0.05
SMILES	Dicer processing
COc1ccc(N=C(NO)c2ccccc2)cc1Cl	3.11*
CC1(C(=O)c2ccccc2)C2c3cc(Br)ccc3OC(=O)C21C(=O)NCc1ccccc1 (stereo not drawn)	3.38*
Fc1ccc(Cc2cn3cc(-c4ccc(F)cc4)nc3s2)cc1	3.94*
Cc1c2c(=O)n(-c3ccccc3)[nH]c2cc(=O)n1Cc1ccc2c(c1)OCO2	-1.98
CCCCOC(=O)NC(Nc1ccc(OC)cc1)(C(F)(F)F)C(F)(F)F	-1.32
Cn1c2c(c(=O)n(C)c1=O)CN(CCCC(=O)O)CN2	-1.85
O=C1CC(c2ccccc2Cl)Cc2c1cnn2-c1nc2ccccc2[nH]1 (stereo not drawn)	-0.41
O=C(c1cc(O)c(O)c([N+](=O)[O-])c1)c1ccccc1F	-0.16
N#C/C(=C\Nc1ccc(Cl)cn1)S(=O)(=O)c1ccccn1	-2.11
CC1(C)SC(c2ccc(F)cc2)N[C@H]1C(=O)O (stereo partly drawn)	-1.08
